# Experimental data from PubChem BioAssay (NCATS).
# Inconclusive results are not listed. The source made the active and inactive calls. Calls come from the whole dose curve; as a rule, active = well fitted curve in the direction sought with a large enough effect; inconclusive = small, poorly fitted or top-dose-only effect, or another doubt; inactive = no such curve, though single readings can be large or run the other way.
# Experiment: qHTS for differential inhibitors of proliferation of Plasmodium falciparum line 7G8 (AID 1815);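 note: parasite growth measured after three days of incubation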;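 for activity change, negative = inhibition: plate controls were vehicle wells for no effect and reference inhibitor wells for full effect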
# Conditions: Plasmodium falciparum 7G8 proliferation inhibition; series mostly up to 28.7 µM; activity change, negative = inhibition: at the top concentration
# Potency is the fitted concentration of half-maximal effect.
SMILES,Potency,"activity change, negative = inhibition"
Oc1ccc(C2CNCc3sccc32)cc1O (configuration not stated),8.91 µM (active),–
O=S(=O)(c1cccc2c(I)cccc12)N1CCCNCC1,–,-15.9% (inactive)
C=CC(N)CCC(=O)O (configuration not stated),–,2% (inactive)
NC(CCCP(=O)(O)O)C(=O)O (configuration not stated),–,13.7% (inactive)
Fc1cccc(/C=N/N=C/c2cccc(F)c2)c1,–,1.3% (inactive)
Cn1c(=O)c2[nH]c(-c3ccccc3)nc2n(C)c1=O,–,-12.3% (inactive)
CN1C2CCC1CC(OC(=O)C(O)c1ccccc1)C2 (configuration not stated),–,-14.8% (inactive)
O=c1[nH]c2ccccc2n1CCCN1CCN(C(c2ccccc2)c2ccccc2)CC1,7.08 µM (active),–
CCCCCCCCCCCCCCCCCC(=O)NCC(COP(=O)([O-])OCC[N+](C)(C)C)OCC (configuration not stated),–,-8.71% (inactive)
COc1cc2nc(N3CCN(C(=O)OCc4ccccc4)C(C(=O)NC(C)(C)C)C3)nc(N)c2cc1OC (configuration not stated),2.82 µM (active),–
O=C(O)c1cc(=O)c2c(Cl)cc(Cl)cc2[nH]1,–,-17.4% (inactive)
NCCSSCCN,–,6.55% (inactive)
CCCN(CC1CC1)c1nc(C)nc(Nc2c(Cl)cc(Cl)cc2Cl)c1Cl,3.55 µM (active),–
OC[C@H]1O[C@@H](n2cnc3c(NC4CCCCC4)ncnc32)[C@H](O)[C@@H]1O,–,-5.65% (inactive)
CN1CCC[C@H]1c1cccnc1,–,9.59% (inactive)
COc1cccc(OC)c1OCCNCC1COc2ccccc2O1 (configuration not stated),7.94 µM (active),–
COc1cc(C(O)CO)ccc1OS(=O)(=O)O (configuration not stated),–,-8.39% (inactive)
N[C@@H](CC(=O)O)C(=O)O,–,-13.5% (inactive)
CN1CCc2cc(O)c(O)cc2C(c2ccccc2)C1 (configuration not stated),11.2 µM (active),–

# Experiment: qHTS for differential inhibitors of proliferation of Plasmodium falciparum line GB4 (AID 1816);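 note: parasite growth measured after 72 h incubation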;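 for activity change, negative = inhibition: 0% = vehicle DMSO and -100% = reference inhibitor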
# Conditions: Potency: Plasmodium falciparum GB4 proliferation inhibition; series mostly up to 28.7 µM; activity change, negative = inhibition: at the top concentration
SMILES,Potency,"activity change, negative = inhibition"
Oc1ccc(C2CNCc3sccc32)cc1O (configuration not stated),12.6 µM (active),–
C=CC(N)CCC(=O)O (configuration not stated),–,-14.7% (inactive)
NC(CCCP(=O)(O)O)C(=O)O (configuration not stated),–,-1.92% (inactive)
Fc1cccc(/C=N/N=C/c2cccc(F)c2)c1,–,-5.37% (inactive)
Cn1c(=O)c2[nH]c(-c3ccccc3)nc2n(C)c1=O,–,-9.72% (inactive)
CN1C2CCC1CC(OC(=O)C(O)c1ccccc1)C2 (configuration not stated),–,-24.2% (inactive)
O=c1[nH]c2ccccc2n1CCCN1CCN(C(c2ccccc2)c2ccccc2)CC1,12.6 µM (active),–
CCCCCCCCCCCCCCCCCC(=O)NCC(COP(=O)([O-])OCC[N+](C)(C)C)OCC (configuration not stated),–,-11.4% (inactive)
COc1cc2nc(N3CCN(C(=O)OCc4ccccc4)C(C(=O)NC(C)(C)C)C3)nc(N)c2cc1OC (configuration not stated),2.82 µM (active),–
O=C(O)c1cc(=O)c2c(Cl)cc(Cl)cc2[nH]1,–,-8.31% (inactive)
NCCSSCCN,–,-15.7% (inactive)
CCCN(CC1CC1)c1nc(C)nc(Nc2c(Cl)cc(Cl)cc2Cl)c1Cl,3.98 µM (active),–
OC[C@H]1O[C@@H](n2cnc3c(NC4CCCCC4)ncnc32)[C@H](O)[C@@H]1O,–,-19.1% (inactive)
CN1CCC[C@H]1c1cccnc1,–,-4.09% (inactive)
COc1cc(C(O)CO)ccc1OS(=O)(=O)O (configuration not stated),–,-4.29% (inactive)
CCCCCCCCCCCCCCCCCCNC(=O)OCC(COP(=O)([O-])OCC[n+]1ccsc1)OC (configuration not stated),11.2 µM (active),–
N[C@@H](CC(=O)O)C(=O)O,–,-13.8% (inactive)
CN1CCc2cc(O)c(O)cc2C(c2ccccc2)C1 (configuration not stated),10 µM (active),–
